# Results from PubChem BioAssay.
# Calls of active or inactive are those of the source.
# Tests used:
# [1] = test system: PRMT1 (protein arginine N-methyltransferase 1); experiment: small molecules binding arginine methyltransferase PRMT1 – biochemical, small-molecule microarray, 635 nm fluorescence, primary screen (AID 1088); settings: higher = more signal;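 also: binding of Prmt1 protein to compounds spotted on small-molecule microarray slides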
# [2] = growth effects on S. cerevisiae YJM789 – YJM789 clinical isolate, OD600, 24 h, basal, primary screen (AID 1089); settings: higher = more signal, called active from +8 up or from −8 down;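 also: growth of clinical yeast isolate S. cerevisiae YJM 789 seeded 1000 cells per well; test concentration not given here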
# [3] = S. pombe growth modifiers, basal conditions – strain 972, OD600, 24 h, no modulator, primary screen (AID 1090);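 also: basal condition with compound alone and no growth modifier present; test concentration not given here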; settings: S. pombe 972 growth, higher = more signal, called active from +8 up or from −8 down
# [4] = budding yeast growth modifiers under rapamycin – strain BY4716, OD600, 96 h, primary screen (AID 1091); also: test concentration not given here; settings: S. cerevisiae BY4716 + rapamycin, higher = more signal, called active from +8 up or from −8 down
# [5] = target: Torsin-1A-interacting protein 2 (Homo sapiens) (UniProt Q8NFQ8); experiment: small molecules binding lysate-expressed LULL1 – cell lysate, human LULL1 lysate, 635/667 nm fluorescence, primary screen (AID 1092); settings: small-molecule microarray, hLULL1 lysate binding, 635 nm fluorescence; higher = more signal;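 also: probe is lysate of COS7 cells overexpressing human LULL1; score merges per-feature 667 nm fluorescence with signal-to-noise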
# Torsin-1A-interacting protein 2 (Homo sapiens), sequence (Q8NFQ8 whole entry, looked up): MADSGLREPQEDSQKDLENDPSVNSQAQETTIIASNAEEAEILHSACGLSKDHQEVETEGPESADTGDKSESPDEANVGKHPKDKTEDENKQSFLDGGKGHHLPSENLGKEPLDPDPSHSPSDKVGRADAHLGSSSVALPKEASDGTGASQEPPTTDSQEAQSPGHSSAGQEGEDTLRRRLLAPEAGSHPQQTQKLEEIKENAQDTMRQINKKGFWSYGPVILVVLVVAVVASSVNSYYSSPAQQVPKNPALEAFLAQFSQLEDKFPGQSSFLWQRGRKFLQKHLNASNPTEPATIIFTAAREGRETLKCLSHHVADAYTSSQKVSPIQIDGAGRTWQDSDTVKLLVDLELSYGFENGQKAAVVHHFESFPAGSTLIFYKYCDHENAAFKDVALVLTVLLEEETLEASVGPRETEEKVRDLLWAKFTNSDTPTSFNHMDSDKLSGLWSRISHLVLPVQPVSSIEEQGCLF
# [6] = optical density change of DRC41 E. coli – strain DRC41, OD650, 24 h, E. coli filamentation project, primary screen (AID 1093);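 also: MC1000 strain lacking acrAB efflux and sulA so SOS filamentation is blocked; test concentration not given here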; settings: E. coli DRC41 growth, higher = more signal, called active from +8 up or from −8 down
# [7] = probe aLefty2 binding to arrayed compounds – biochemical, biotinylated probe, 635/667 nm fluorescence, primary screen (AID 1094); settings: small-molecule microarray, higher = more signal;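 also: score merges spot fluorescence near 667 nm with spot signal-to-noise ratio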
# [8] = test system: Noggin (protein binding on small-molecule microarray); experiment: small molecules binding Noggin protein – biochemical, 635/667 nm fluorescence, primary screen (AID 1095); settings: 635 nm fluorescence, higher = more signal;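 also: score merges 667 nm feature fluorescence with signal to noise over triplicate slides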
# [9] = target: Neurogenic locus notch homolog protein 3 (Homo sapiens) (UniProt Q9UM47); experiment: small molecules binding NOTCH3 protein – biochemical, 635/667 nm fluorescence, primary screen (AID 1096); settings: small-molecule microarray, 635 nm fluorescence, higher = more signal
# Neurogenic locus notch homolog protein 3 (Homo sapiens), sequence (Q9UM47 whole entry, looked up): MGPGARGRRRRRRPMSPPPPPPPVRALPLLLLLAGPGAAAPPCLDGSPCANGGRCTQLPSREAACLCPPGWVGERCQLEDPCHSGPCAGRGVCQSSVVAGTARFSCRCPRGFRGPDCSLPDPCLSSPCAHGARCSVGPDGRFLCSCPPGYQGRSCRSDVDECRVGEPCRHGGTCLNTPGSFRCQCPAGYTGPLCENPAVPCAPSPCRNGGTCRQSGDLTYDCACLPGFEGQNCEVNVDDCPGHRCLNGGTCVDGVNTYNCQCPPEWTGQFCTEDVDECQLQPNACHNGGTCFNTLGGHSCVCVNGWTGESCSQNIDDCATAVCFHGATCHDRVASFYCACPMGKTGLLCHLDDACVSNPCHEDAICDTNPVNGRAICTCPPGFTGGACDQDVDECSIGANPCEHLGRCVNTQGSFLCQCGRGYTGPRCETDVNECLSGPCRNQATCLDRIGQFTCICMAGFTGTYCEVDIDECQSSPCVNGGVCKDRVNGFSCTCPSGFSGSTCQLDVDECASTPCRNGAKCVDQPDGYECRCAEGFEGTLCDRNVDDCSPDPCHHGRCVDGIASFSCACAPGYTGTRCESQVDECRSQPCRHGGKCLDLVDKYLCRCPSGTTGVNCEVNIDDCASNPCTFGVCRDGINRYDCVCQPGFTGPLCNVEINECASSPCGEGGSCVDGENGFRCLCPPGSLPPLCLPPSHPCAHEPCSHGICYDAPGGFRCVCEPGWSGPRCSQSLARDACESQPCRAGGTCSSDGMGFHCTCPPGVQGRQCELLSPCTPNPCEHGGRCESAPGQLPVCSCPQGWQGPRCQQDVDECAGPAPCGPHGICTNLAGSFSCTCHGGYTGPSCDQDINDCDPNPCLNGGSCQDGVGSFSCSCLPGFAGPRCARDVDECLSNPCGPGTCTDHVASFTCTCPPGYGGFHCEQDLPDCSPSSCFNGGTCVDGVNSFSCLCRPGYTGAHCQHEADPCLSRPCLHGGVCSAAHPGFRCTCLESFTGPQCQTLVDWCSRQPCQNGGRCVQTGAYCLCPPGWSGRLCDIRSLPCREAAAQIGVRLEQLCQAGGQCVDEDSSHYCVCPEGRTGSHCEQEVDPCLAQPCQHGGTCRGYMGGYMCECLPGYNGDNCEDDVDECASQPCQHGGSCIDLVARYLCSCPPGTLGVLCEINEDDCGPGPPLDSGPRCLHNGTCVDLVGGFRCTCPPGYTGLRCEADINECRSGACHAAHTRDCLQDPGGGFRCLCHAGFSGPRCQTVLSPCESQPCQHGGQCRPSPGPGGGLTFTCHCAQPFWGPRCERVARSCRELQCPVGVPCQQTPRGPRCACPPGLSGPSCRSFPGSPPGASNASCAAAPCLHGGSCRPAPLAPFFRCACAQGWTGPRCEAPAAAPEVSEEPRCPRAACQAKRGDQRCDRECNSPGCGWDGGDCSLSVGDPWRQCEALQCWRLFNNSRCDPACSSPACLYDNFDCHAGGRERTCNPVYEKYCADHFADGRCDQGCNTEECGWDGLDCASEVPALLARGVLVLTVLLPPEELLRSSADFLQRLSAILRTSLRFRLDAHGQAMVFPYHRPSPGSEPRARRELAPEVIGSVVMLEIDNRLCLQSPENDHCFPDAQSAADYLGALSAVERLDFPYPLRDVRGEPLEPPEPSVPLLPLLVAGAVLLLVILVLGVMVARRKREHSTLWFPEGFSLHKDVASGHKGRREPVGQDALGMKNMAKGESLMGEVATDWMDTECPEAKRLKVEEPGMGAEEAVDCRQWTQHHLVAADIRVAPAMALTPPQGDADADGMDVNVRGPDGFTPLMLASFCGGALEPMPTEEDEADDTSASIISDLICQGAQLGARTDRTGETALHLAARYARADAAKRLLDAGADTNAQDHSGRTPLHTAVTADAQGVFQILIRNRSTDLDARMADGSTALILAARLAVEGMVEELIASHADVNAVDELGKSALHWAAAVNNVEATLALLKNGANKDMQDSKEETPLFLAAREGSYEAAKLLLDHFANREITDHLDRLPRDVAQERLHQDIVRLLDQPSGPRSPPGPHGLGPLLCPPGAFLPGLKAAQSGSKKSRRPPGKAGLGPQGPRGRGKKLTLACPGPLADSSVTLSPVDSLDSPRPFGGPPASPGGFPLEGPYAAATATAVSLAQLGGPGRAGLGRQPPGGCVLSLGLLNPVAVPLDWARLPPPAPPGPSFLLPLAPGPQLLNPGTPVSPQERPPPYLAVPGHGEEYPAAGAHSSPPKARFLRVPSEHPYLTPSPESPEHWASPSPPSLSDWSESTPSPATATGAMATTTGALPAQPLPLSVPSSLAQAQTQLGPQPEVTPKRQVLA
# [10] = probe aEGFR binding to arrayed compounds – biochemical, biotinylated probe, 635/667 nm fluorescence, primary screen (AID 1097); settings: small-molecule microarray, higher = more signal;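 also: probe is a biotinylated anti-EGFR antibody binding compounds printed on slides; score combines fluorescence near 667 nm and signal to noise of each spot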
# [11] = test system: Plasmodium falciparum Sir2 (PF13_0152, Sir2A); experiment: Plasmodium falciparum Sir2A binding compounds – biochemical, small-molecule microarray, 635 nm fluorescence, primary screen (AID 1098); settings: fluorescence 635 nm, higher = more signal;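 also: score merges spot fluorescence intensity with its signal-to-noise ratio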
# [12] = probe aDKK1 binding to arrayed compounds – biochemical, biotinylated probe, 635/667 nm fluorescence, primary screen (AID 1099); settings: small-molecule microarray, higher = more signal;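 also: score merges 667nm spot fluorescence with signal to noise across triplicate slides; reference of the scale not given here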
# [13] = probe aCHRDL2 binding to arrayed compounds – biochemical, biotinylated probe, 635/667 nm fluorescence, primary screen (AID 1100); settings: small-molecule microarray, higher = more signal
# [14] = change in splice reporter luminescence, either direction, cell-based, HEK293, spliceosome inhibition project, primary screen (AID 1101); settings: HEK293 splicing luciferase reporter, 24 h, higher = more signal, called active from +8 up or from −8 down;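 also: HEK293 cells carrying a splicing-competent luciferase reporter gene; test concentration not given here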
# [15] = target: Fibroblast growth factor 10 (Homo sapiens) (UniProt O15520); experiment: compounds binding fibroblast growth factor 10 – biochemical, small-molecule microarray, 635 nm fluorescence, primary screen (AID 1102); settings: FGF10 binding, fluorescence 635 nm, higher = more signal
# Fibroblast growth factor 10 (Homo sapiens), sequence (O15520 whole entry, looked up): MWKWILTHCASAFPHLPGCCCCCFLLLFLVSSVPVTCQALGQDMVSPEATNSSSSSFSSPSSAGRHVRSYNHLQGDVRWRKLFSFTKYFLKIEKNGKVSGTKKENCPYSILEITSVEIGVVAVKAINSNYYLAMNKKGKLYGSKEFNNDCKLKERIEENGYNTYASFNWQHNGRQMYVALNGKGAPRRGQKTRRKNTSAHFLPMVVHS
# [16] = test system: glycogen synthase kinase-3 (GSK3A per assay name; protocol says GSK3B); experiment: compounds binding glycogen synthase kinase-3 – biochemical, small-molecule microarray, 635 nm fluorescence, GSK3A, primary screen (AID 1103); settings: fluorescence 635 nm, higher = more signal; also: the record names both GSK3A and GSK3B
# [17] = target: Epidermal growth factor receptor (Homo sapiens) (UniProt P00533); experiment: compounds binding epidermal growth factor receptor – biochemical, small-molecule microarray, 635 nm fluorescence, primary screen (AID 1104); settings: EGFR binding, higher = more signal;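 also: score merges 667 nm emission intensity with spot signal to noise over triplicate slides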
# Epidermal growth factor receptor (Homo sapiens), sequence (P00533 whole entry, looked up): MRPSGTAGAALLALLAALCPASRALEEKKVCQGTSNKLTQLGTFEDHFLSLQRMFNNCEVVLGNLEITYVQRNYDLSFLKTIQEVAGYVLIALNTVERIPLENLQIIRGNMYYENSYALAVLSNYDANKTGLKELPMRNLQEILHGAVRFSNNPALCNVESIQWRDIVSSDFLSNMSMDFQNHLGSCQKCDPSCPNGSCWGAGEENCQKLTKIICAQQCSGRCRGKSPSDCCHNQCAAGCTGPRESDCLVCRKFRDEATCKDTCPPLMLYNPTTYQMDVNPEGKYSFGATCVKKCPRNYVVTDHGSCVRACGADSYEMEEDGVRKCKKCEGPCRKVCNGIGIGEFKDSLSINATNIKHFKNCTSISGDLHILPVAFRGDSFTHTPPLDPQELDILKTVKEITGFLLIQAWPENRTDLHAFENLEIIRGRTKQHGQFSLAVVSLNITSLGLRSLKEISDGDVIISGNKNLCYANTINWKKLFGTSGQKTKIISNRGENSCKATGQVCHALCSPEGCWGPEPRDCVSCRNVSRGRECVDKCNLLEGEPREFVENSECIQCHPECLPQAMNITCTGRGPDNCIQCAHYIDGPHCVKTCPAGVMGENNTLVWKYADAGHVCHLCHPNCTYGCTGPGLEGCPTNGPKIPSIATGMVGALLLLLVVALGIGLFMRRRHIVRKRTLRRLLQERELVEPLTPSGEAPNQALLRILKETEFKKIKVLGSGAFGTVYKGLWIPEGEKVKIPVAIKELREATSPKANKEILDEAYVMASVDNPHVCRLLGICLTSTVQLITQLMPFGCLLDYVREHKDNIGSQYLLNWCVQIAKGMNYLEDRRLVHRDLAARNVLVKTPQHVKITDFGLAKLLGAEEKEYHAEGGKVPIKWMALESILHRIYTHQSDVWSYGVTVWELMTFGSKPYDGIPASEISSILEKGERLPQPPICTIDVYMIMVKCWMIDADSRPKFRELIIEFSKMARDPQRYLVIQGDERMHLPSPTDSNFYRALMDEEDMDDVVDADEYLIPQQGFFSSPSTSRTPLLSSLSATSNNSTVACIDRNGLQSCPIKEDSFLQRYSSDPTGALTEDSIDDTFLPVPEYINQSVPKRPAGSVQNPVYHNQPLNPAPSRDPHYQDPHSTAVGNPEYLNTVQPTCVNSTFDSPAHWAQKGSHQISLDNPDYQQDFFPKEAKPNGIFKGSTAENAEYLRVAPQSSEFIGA
# [18] = target: Follistatin-related protein 3 (Homo sapiens) (UniProt O95633); experiment: compounds binding follistatin-related protein 3 – biochemical, small-molecule microarray, 635 nm fluorescence, primary screen (AID 1105); settings: FSTL3 binding, higher = more signal;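 also: score merges emission near 667 nm and signal to noise per printed spot across three slides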
# Follistatin-related protein 3 (Homo sapiens), sequence (O95633 whole entry, looked up): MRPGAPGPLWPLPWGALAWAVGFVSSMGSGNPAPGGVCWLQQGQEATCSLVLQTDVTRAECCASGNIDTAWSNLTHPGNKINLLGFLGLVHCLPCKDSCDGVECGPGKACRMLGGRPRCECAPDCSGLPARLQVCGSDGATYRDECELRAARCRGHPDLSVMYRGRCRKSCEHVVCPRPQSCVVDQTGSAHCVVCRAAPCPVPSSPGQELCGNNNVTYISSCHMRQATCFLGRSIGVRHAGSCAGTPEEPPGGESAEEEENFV
# [19] = target: Dickkopf-related protein 1 (Homo sapiens) (UniProt O94907); experiment: small molecules binding DKK1 protein – biochemical, small-molecule microarray, 635 nm fluorescence scan, primary screen (AID 1106); settings: higher = more signal;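 also: score merges emission near 667 nm with signal to noise over three replicate slides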
# Dickkopf-related protein 1 (Homo sapiens), sequence (O94907 whole entry, looked up): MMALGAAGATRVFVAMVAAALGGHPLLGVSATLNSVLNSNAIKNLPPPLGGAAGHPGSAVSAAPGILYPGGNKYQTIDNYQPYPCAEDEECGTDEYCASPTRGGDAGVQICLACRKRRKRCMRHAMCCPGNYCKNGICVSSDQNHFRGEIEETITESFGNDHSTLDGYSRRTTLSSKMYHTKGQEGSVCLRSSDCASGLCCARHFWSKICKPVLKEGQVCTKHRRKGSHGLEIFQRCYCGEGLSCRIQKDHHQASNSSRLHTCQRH
# [20] = test system: Inhibin beta A chain (activin A); experiment: small molecules binding activin A – biochemical, small-molecule microarray, 635 nm fluorescence scan, primary screen (AID 1107); settings: INHBA, higher = more signal;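 also: mouse activin A protein probed at 4.33 µg/mL on printed slides; score merges bound-protein fluorescence near 667 nm with spot signal-to-noise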
SMILES,composite z-score [1],z-score [2],z-score [3],z-score [4],composite z-score [5],z-score [6],composite z-score [7],composite z-score [8],composite z-score [9],composite z-score [10],composite z-score [11],composite z-score [12],composite z-score [13],z-score [14],composite z-score [15],composite z-score [16],composite z-score [17],composite z-score [18],composite z-score [19],composite z-score [20]
CC(C)C[C@@H]1NC(=O)CNC(=O)[C@@]23C(=O)N[C@@H](Cc4ccccc4)C2[C@H](C)[C@@]2(C)O[C@H]2C3/C=C/C/C=C\CNC1=O (stereo not given in full),1.31,-0.536 (inactive),-0.26 (inactive),-0.0716 (inactive),2.72,-0.461 (inactive),-0.159,0.363,1.01,-0.0828,0.15,-0.212,-0.445,0.426 (inactive),0.569,1.15,0.366,1.04,0.568,1.25
C=C(COC)/C(=C/C[C@@H](OC(=O)c1ccncc1)c1ccccc1OCCO)c1cc(C(=O)OC)ccc1OC,0.768,-0.833 (inactive),-0.778 (inactive),0.351 (inactive),0.703,0.0184 (inactive),-0.106,-0.341,-0.0686,-0.178,-0.979,-0.0241,0.445,2.66 (inactive),-0.0528,-0.628,-0.796,-0.354,-0.276,0.845
O=c1cccc(-c2ccc(F)cc2)o1,0.777,-1.28 (inactive),-0.0295 (inactive),-0.313 (inactive),-0.326,-0.428 (inactive),-0.0591,0.245,0.784,0.132,0.347,0.328,-0.3,0.362 (inactive),0.948,0.716,0.444,0.74,0.399,0.457
CC(C)[C@H]1NC(=O)[C@@]23C(=O)N[C@@H](Cc4ccccc4)C2[C@H](C)[C@@]2(C)O[C@H]2C3/C=C/CCC/C=C/CNC(=O)[C@H](Cc2ccccc2)NC1=O (stereo not given in full),0.776,0.249 (inactive),-1.4 (inactive),-0.622 (inactive),2.47,0.139 (inactive),-0.232,1.22,0.419,-0.161,1.39,-0.339,-0.32,0.286 (inactive),0.106,0.291,-0.023,0.0435,0.147,0.943
CCOC(=O)C[C@H]1[C@H](OC(=O)c2ccccc2-c2ccccc2)[C@@H](NC(=O)c2ccc3ccccc3n2)c2cc(OCCCO)ccc2N1C(=O)c1ccccc1,1.01,1.2 (inactive),0.364 (inactive),1.61 (inactive),1.46,-0.943 (inactive),-0.149,0.54,0.797,-0.0084,0.459,-0.269,-0.46,-0.407 (inactive),0.526,0.45,0.575,0.581,0.499,0.0428
NC(=O)[C@H]1[C@@H]2C(=O)O[C@@H](c3ccccc3)[C@@H](c3ccccc3)N2[C@@H](c2ccc(O)cc2)[C@]12C(=O)Nc1ccc(C#CC3=CCCCC3)cc12,1.45,1.42 (inactive),0.481 (inactive),2.1 (inactive),2.83,-1.32 (inactive),-0.185,0.186,0.169,-0.186,-0.165,-0.157,0.724,-1.67 (inactive),0.0647,-0.229,-0.433,-0.0656,-0.0761,0.0756
C=C(/C(=C/C[C@@H](OC(C)=O)c1ccc(OCCO)cc1)c1cc(C(=O)OC)ccc1OC)C(C)C,0.629,-0.265 (inactive),0.272 (inactive),-1.5 (inactive),1.21,-0.268 (inactive),-0.152,0.902,0.843,-0.176,1.28,0.0968,0.0396,0.0641 (inactive),1.08,0.263,-0.461,0.231,0.328,0.59
C#C[C@@H](CC)O[Si](C#CCCCC#N)(C(C)C)C(C)C,1.12,-13.2 (active),-20.1 (active),-3.15 (inactive),2.2,0.619 (inactive),-0.0257,-0.298,0.398,-0.128,0.329,0.155,-0.0862,-0.196 (inactive),-0.232,-0.021,-0.405,-0.669,-0.277,0.573
CC(C)C(=C=CC[C@H](O)c1cccc(OCCO)c1)CCO,0.801,-1.16 (inactive),-0.538 (inactive),-1.42 (inactive),0.228,0.537 (inactive),-0.285,0.683,0.234,-0.165,0.899,-0.363,-0.148,-1.02 (inactive),1.18,-0.739,-0.209,-0.0067,-0.264,0.148
COCCCNC(=O)[C@@]1(Sc2ccc(C)cc2)CC(=O)N(Cc2ccccc2Cl)[C@@H]1c1ccc(CO)cc1I,-0.76,-0.89 (inactive),-2.01 (inactive),0.0449 (inactive),1.04,0.668 (inactive),-0.0654,-0.691,-0.318,-0.249,0.515,0.0057,0.791,-0.529 (inactive),-0.668,-1.05,-1.29,-0.491,-1.12,0.45
